Coupling enz = coupling enzyme interference in Giardia aldolase counter-screen; coupling enzyme system counterscreen, AmpLite Red fluorescence; activity change, negative = inhibition, % at 58.2 µM, hits read low; 290,000 tested, 0.67% active; AID 2472; in the data active = activity change below about -30%
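Coupling enzymes only (glyceraldehyde-3-phosphate) + compound, at 57.5 uM final, 10 min RT; add substrate/coupling/AmpLite Red mix, 20 min RT; fluorescence ex 525/em 598 nm. Actives flag coupling-system interference.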
USP1 inh = blocks the human USP1/UAF1 deubiquitinase complex; 390,000 tested, 0.23% active; AID 743255; O94782; recombinant USP1/UAF1, Ub-Rhodamine cleavage fluorescence; Potency, µM (titrated, usually from 57.1 µM), for the others: at the highest dose activity change, negative = inhibition, actives largely listed as inhibitors; also: potency is read from the fitted curve at half-maximal effect; nearly all actives have a fitted effect of over 60% in size
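High-throughput fluorogenic screen: 1nM USP1/UAF1 complex, Ub-Rho substrate 150nM final, 50mM HEPES pH 7.8 with 0.5mM EDTA, 0.1 mg/ml BSA, 1mM TCEP and 0.01% Tween-20.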
Tau fluor counter = counter-screen for tau fibril formation inhibitors; tau K18 P301L Alexa594 fluorescence, heparin fibrillization; Potency, µM (top dose mostly 57.7 µM), for inactives: at the highest dose activity change, negative = decrease; 280,000 tested, 0.93% active; AID 1463; also: potency is read from the fitted curve at half-maximal effect; nearly all actives have a fitted effect of over 55% in size
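Human K18 P301L tau (15 uM unlabeled plus 0.24 uM Alexa 594-labeled, final) in 100 mM sodium acetate pH 7 was mixed with compound and 20 uM heparin and incubated 6 hr at 37 C.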
Tau ThT inhib = blocks human tau fibril formation measured by thioflavin T; recombinant tau K18 P301L (four-repeat tau fragment), heparin-induced fibrillization, ThT fluorescence; Potency, µM (top dose mostly 57.4 µM), inactives show top-dose activity, negative = inhibition, actives largely listed as inhibitors; 270,000 tested, 2.1% active; P10636; also: potency is read from the fitted curve at half-maximal effect; nearly all actives have a fitted effect of over 55% in size
Target sequence (P10636 561-689 P618L limits assumed): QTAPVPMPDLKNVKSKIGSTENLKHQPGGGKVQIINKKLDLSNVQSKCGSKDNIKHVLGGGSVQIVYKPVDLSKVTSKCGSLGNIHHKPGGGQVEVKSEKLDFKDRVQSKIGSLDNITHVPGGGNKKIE
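Heparin-induced fibrillization of the P301L-mutant K18 repeat-domain fragment of human tau was followed by ThT binding in quantitative high-throughput format.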
Tau fibril FP = inhibitors of human tau fibril formation | P10636 | K18 P301L tau heparin fibrillization, Alexa594 FP, 6 h | Potency, µM (top dose mostly 57.7 µM), for the others: at the top dose activity, negative = inhibition, usual class: inhibitors | 280,000 tested, 0.39% active | AID 1468; also: potency is read from the fitted curve at half-maximal effect; nearly all actives have a fitted effect of over 55% in size
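K18 P301L tau (15 uM unlabeled/0.24 uM Alexa 594-labeled, final) + compound + heparin 20 uM final; 100 mM NaOAc pH 7; 6 hr 37 C; ThT 30 uM final added, 1 hr RT; FP ex 555/em 632 nm.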
Numbers without * were called inactive; ? = inconclusive; / = no result given; [ ] = remark or other dose. Hits are enriched below; roughly 2.3% of the tested compounds scored in any of these assays. Unless noted, calls follow the shape of the dose curve; as a rule, active = well fitted curve in the direction sought with a large enough effect; inconclusive = small, poorly fitted or top-dose-only effect, or another doubt; inactive = no such curve, though single readings can be large; an effect the other way counts as inactive or inconclusive. % is scaled to controls: 0 for no effect and ±100 for the full control effect.

SMILES	Coupling enz	USP1 inh	Tau fluor counter	Tau ThT inhib	Tau fibril FP
CN1/C(=C/C2CC(=O)NC2=O)C(C)(C)c2ccccc21 (configuration not stated)	-5.3	-11.4%	-19.0%	28.2µM*	?
Cn1c(=O)n(C)c2cc(NS(=O)(=O)c3ccc(C(C)(C)C)cc3)c(NCc3ccccc3)cc21	/	?	?	?	2.8%
CCOc1ccccc1NC(=O)c1nn(C)c2c1CSc1ccccc1-2	/	-13.2%	11.2µM*[quencher]	?	-4.8%
COc1cc(/C=C2\SC(=S)N(N(C)c3ccccc3)C2=O)ccc1O	1.5	-5.4%	25.1µM*[quencher]	25.1µM*	-4.2%
O=[N+]([O-])C1=CC=C2C(=NC3(CCCCC3)N2O)C1=NC1CCCCC1	-20.7	0.5%	-23.7%	?	-5.8%
COc1cc2c(cc1NS(=O)(=O)c1cccc(C#N)c1)n(C)c(=O)n2C	/	-8.5%	-8.3%	?	-10.1%
N#Cc1c(Nc2cccc(F)c2)sc(C(=O)c2ccc(Cl)cc2)c1N	/	-21.4%	?	28.2µM*	?
O=C1NC(=S)S/C1=C\c1cc2ccccc2nc1N1CCCCC1	14.0	?	?	14.1µM*	7.4%
O=C1C=CC2=C3c4cc(O)c(O)cc4C[C@]3(O)COC2=C1	-1.1	/	?	15.8µM*	?
CNc1sc(C(=O)c2cccs2)c(N)c1-c1nc2ccccc2s1	-0.7	-27.3%	11.2µM*[quencher]	7.94µM*	31.6µM*
Cc1c(NC(=O)c2cc([N+](=O)[O-])ccc2N2CCOCC2)cccc1-c1nc2ccccc2o1	/	-30.1%	?	?	4.8%
CCOC1=C/C(=C/c2c(N)n3nc(-c4ccccc4)sc3nc2=O)C=CC1=O	3.3	-6.2%	?	8.91µM*	-5.2%
Cc1ccc(NC(=O)CSc2nnc3n2CCCCC3)cc1S(=O)(=O)N1CCOCC1	/	10.1%	/	/	/
N[C@H](Cc1ccc(O)c(O)c1)C(=O)O	/	/	-8.4%	15.8µM*	?
CCOC(=O)c1ccc(N2N=C(C)/C(=C/C=C/c3ccco3)C2=O)cc1	0.8	-24.4%	?	3.16µM*	?
COc1ccc(-n2c(C)cc(/C=N/Nc3nnc(C)n3N)c2C)cc1	-27.6	-26.4%	-27.3%	28.2µM*	?
Cc1ccc(CNC(=O)c2ccc(CSCc3c(F)cccc3Cl)o2)cc1	/	-7.2%	-4.8%	-0.1%	9.2%
Cn1c(=O)c2nc3ccc(NC(=O)C(F)(F)F)cc3nc2n(C)c1=O	/	14.9%	-6.3%	10.8%	-1.3%
Cc1cc(C=C2C(=O)c3ccccc3C2=O)c(C)n1C	-4.7	-13.3%	-21.6%	11.2µM*	-1.6%
COc1cccc(C(=O)NCCSc2c(C)[nH]c3ccccc23)c1OC	0.3	?	?	/	15.3%
COc1cc2c3c(c1)/C(=C1/SC(NC(C)=O)=NC1=O)C(=O)N3C(C)(C)C=C2C	0.8	-4.5%	14.1µM*[quencher]	15.8µM*	?
CCc1ccc(-c2[nH]c3c(c2-c2sc(C)c(C(=O)OC)c2O)c(=O)[nH]c(=O)n3C)cc1	/	7.0%	?	-15.6%	10.3%
COc1cc2c(cc1OC)-c1cc3ccc4c(c3c[n+]1CC2)OCO4	-44.1*	25.1µM*	-17.4%	15.8µM*	-8.8%
O=C(Nc1cccc(Cl)c1)Nc1csc([N+](=O)[O-])c1	-3.2	-12.4%	8.91µM*[quencher]	15.8µM*	?
CN(C1=C(NC(=O)c2ccccc2)C(=O)c2ccccc2C1=O)C1CCS(=O)(=O)C1 (configuration not stated)	-61.7*	10µM*	-26.9%	14.1µM*	?
SMILES	Coupling enz	USP1 inh	Tau fluor counter	Tau ThT inhib	Tau fibril FP
COc1ccc(Nc2ncnc3sc(-c4ccccc4)cc23)cc1	2.6	-24.8%	7.94µM*[quencher]	?	?
Cc1cn(C)c(CC(=O)Nc2cccc(C#N)c2)c1C(=O)O	/	?	-11.8%	-7.7%	-5.1%
COc1ccc(-c2cc(-c3ccccc3)nc(SCC(=O)Nc3nccs3)c2C#N)cc1	0.0	-1.8%	-26.6%	-1.0%	?
Cc1ccc(Cl)cc1NC(=O)C1CCN(c2nc3ccccc3n3cccc23)CC1	/	?	-19.4%	-6.1%	15.3%
CC(=O)c1cc(NC(=O)c2cccc(C(F)(F)F)c2)c(=O)oc1C	1.6	1.5%	-28.5%	25.1µM*	35.5µM*
CSc1ccc(/C=N/NC(=O)c2ccc3nc[nH]c3c2)cc1	/	-18.8%	/	/	/
O=c1c2ccccc2sn1-c1ccc(S(=O)(=O)N2CCCCC2)cc1	/	-13.2%	/	/	/
C/C(CC1CC(COCC(C)C)OC1=O)=N\Nc1nc(-c2ccccc2)cs1 (configuration not stated)	0.0	-10.3%	?	17.8µM*	-8.1%
CC(C)C(NC(=O)c1ccc(F)cc1)C(=O)Nc1cccnc1 (configuration not stated)	1.0	-11.9%	-1.1%	4.8%	3.1%
CN1CC(=O)N(CC(=O)Nc2ccc(N(C)C)cc2)c2ccccc2C1=O	-41.7*	-16.3%	-29.1%	?	?
CCN(CC)S(=O)(=O)c1ccc(/C=C/C(=O)OCC(=O)Nc2ccc(S(N)(=O)=O)cc2)cc1	-45.9*	-20.3%	-11.7%	-9.3%	3.3%
COc1cccc2c1Oc1ncccc1N(C(=O)Nc1ccc(F)c(Cl)c1)C2	/	12.0%	-26.9%	-6.9%	-1.7%
CC1(OC(=O)C2CCCC2)C(=O)C=C2C=C(c3ccsc3)N(CCCCO)C=C2C1=O (configuration not stated)	-37.2*	?	-25.7%[11.6 µM]	?	-9.3%[11.6 µM]
O=S(=O)(c1ccc(NC(=S)N/N=C/c2ccc(Oc3ccccc3)cc2)cc1)N1CCOCC1	-0.6	-11.4%	-10.0%	4.2%	0.6%
CCOC(=O)CSc1nc2cc(OCC)ccc2cc1C#N	-2.5	-13.3%	-23.2%	15.8µM*	-0.4%
COc1ccc2c(COC(=O)CNC(=O)C34CC5CC(CC(C5)C3)C4)cc(=O)oc2c1	2.9	-15.7%	-10.0%	-0.3%	8.8%
CCN(CC)C(=O)CSc1nc2ccccc2c(=O)n1-c1cccc(OC)c1	5.8	-21.4%	-8.1%	-13.5%	0.1%
O=Nc1c(-c2c(O)[nH]c3cc(Br)ccc23)[nH]c2ccccc12	-10.5	-27.6%	8.91µM*[quencher]	2.24µM*	?
Nc1ccc(N2CCN(c3ccc(Cl)c(Cl)c3)CC2)cc1	0.4	-6.1%	?	15.8µM*	-4.9%
O=S(=O)(Nc1cccc(F)c1)c1ccc2[nH]c3c(c2c1)CCCCC3	/	-14.9%	8.91µM*[quencher]	?	?

Compound activity deposited in PubChem BioAssay by National Center for Advancing Translational Sciences (NCATS).
